Assay results reported in PubChem BioAssay AID588342 (National Center for Advancing Translational Sciences (NCATS), 2011).
Out of some 360,000 compounds screened, about 25,000 (6.9%) were called active. Another 9% or so got no clear call; they are omitted. The entries come from a sample that favours actives as a whole. Unmarked numbers belong to inactive results. The call rests on the fitted dose curve; in most records, active means well fitted inhibition curve with a large enough effect; inconclusive means small, poorly fitted or top-dose-only effect; inactive means flat fitted curve, though single readings scatter.

molecular target: Luciferin 4-monooxygenase (Photinus pyralis) (UniProt P08659); test: qHTS profiling assay for firefly luciferase inhibitor/activator using purifed enzyme and Km concentrations of substrates (counterscreen for miR-21 project); conditions: purified FLuc, luminescence inhibition; series mostly up to 57.5 µM; activity change, negative = inhibition: at the top concentration; further: nearly all actives have a fitted effect of over 55% in size;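 on activity change, negative = inhibition: plate controls were vehicle for no effect and reference inhibitor for full effect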
Sequence (P08659 whole entry, looked up): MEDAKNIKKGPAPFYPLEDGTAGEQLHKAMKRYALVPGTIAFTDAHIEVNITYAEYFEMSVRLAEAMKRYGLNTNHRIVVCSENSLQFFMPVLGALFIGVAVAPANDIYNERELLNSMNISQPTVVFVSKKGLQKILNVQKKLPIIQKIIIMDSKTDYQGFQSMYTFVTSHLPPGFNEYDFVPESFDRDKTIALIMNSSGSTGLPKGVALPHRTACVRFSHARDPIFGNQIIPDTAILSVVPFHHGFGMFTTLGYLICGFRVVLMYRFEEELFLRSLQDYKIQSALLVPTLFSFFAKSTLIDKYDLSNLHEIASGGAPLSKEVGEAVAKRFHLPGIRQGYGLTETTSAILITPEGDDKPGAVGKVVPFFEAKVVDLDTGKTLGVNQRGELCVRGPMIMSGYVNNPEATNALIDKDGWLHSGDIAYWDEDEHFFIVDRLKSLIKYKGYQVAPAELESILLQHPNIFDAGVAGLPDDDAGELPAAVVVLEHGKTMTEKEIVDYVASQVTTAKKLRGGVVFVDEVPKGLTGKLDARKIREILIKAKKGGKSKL
In short: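 Purified P. pyralis luciferase (10nM final) with 10uM D-luciferin and 10uM ATP (Km levels) in 50mM Tris acetate pH 7.5, 10mM Mg acetate, 0.01% Tween-20, 0.05% BSA; qHTS 6-point titration, ~60 µM downward; luminescence read.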
Potency means the concentration at half of the fitted maximal effect.

SMILES	Potency	activity change, negative = inhibition [%]
CCNCCC(=O)N1c2ccccc2Sc2ccc(NC(=O)OCC)cc21		2.62
Cc1ccc2nc(CN3CCN(S(=O)(=O)c4ccc(C)c(C)c4)CC3)oc2c1		-1.02
Cc1cccc(N2C(=O)CC(SC(N)=Nc3ccccc3)C2=O)c1 (configuration not stated)		1.99
O=C(O)c1ccc(NS(=O)(=O)c2ccc3c(c2)C(=O)c2cc(S(=O)(=O)Nc4ccc(C(=O)O)cc4)ccc2-3)cc1	23.9 µM (active)	
O=C(NCCc1ccccc1)C(=O)NCC(c1ccco1)S(=O)(=O)c1ccccc1 (configuration not stated)		4.63
CN(C)c1nc(-c2cccnc2)nc(-c2ccc(Cl)cc2)c1C#N		0.952
COc1ccccc1CNCc1ccc(C(=O)O)s1		2.57
O=C(c1cc(-c2ccc(Cl)cc2)on1)N1CCN(c2ccccc2)CC1	10.7 µM (active)	
O=C(Nc1ccc(OCC(=O)N2CCOCC2)cc1)c1cc(F)c(F)cc1Cl	9.53 µM (active)	
CN(C)c1ccc(N/C=C/C(=O)C(F)(F)F)cc1	10.7 µM (active)	
COc1cccc(-c2nnc3n(CCc4ccccc4)c(=O)c4ccccc4n23)c1O		-4.13
CCOC(=O)c1[nH]c(C)c(CCC(=O)N2CCN(c3ccccc3)CC2)c1C		-3.07
Cc1nc(C(=O)Nc2ccc(Cl)cc2)sc1C1(C)CC(c2ccccc2)=NO1 (configuration not stated)		-0.924
Cc1ccc(C(=O)Nc2c(C(=O)NC(C)(C)C)oc3ccccc23)cc1		2.44
CN1CCN(c2ccc(NC(=O)c3ccccc3)cc2)CC1	10.7 µM (active)	
O=C(Nn1cnc2ccccc2c1=O)c1ccccc1		2.64
CN(Cc1ccccc1)C(=O)COc1ccccc1	9.53 µM (active)	
CC(=O)NC1C(Oc2ccc(C)cc2)OC2COC(c3ccco3)OC2C1O (configuration not stated)		2.15
C/C(=N\O)C1(C)N(O)C(C)(C)C(c2ccc(Br)cc2)=[N+]1[O-] (configuration not stated)		-3.47
O=C(c1ccc(S(=O)(=O)c2ccccc2)cc1)N1CCCCCC1		4.38
Cc1c(C(C)CCCO)oc(=O)c2c1Oc1c(C)c(C(C)C[C@@H](C)O)oc(=O)c1C2 (some centres not stated)		2.46
CC(=O)N1CCCc2cc(S(=O)(=O)N3CCC(C(=O)NCc4ccc(C)cc4)CC3)ccc21		0.565
O=C(Nc1cccc(C(=O)NC2CC2)c1)c1ccc(F)c(S(=O)(=O)N2CCOCC2)c1		1.1
CCN(CCCNC(=O)c1cc2c(=O)n(CC)c3ccccc3c2s1)Cc1ccccc1		6.98
CCOc1ccc(-c2cc3c(=O)n(CC(=O)NCc4ccc(OC)cc4)ccn3n2)cc1		-25.5
O=C(NCCNc1ccc([N+](=O)[O-])cc1Cl)c1ccccc1F		-29

SMILES	Potency	activity change, negative = inhibition [%]
COc1cccc(CNC(=O)CCC(=O)N2CC3CCCN3c3ccccc32)c1 (configuration not stated)		-10.7
COc1cc(-c2cc3n(C)c(C)c(CCC(=O)Nc4ccc(F)cc4)c(=O)n3n2)cc(OC)c1OC		3.74
CCc1ccc(NC(=O)c2cc(S(=O)(=O)N3CCCC(C)C3)cn2C)cc1 (configuration not stated)		-1.37
CCc1ccccc1NC(=O)Cn1c(=O)n(CC2CCC(C(=O)NCCc3ccccc3)CC2)c(=O)c2ccccc21 (configuration not stated)		-6.38
COC(=O)c1ccccc1NC(=O)c1cc(-c2ccccc2O)no1		-15.2
CC(Oc1ccc(Cl)cc1)C(=O)OCC(=O)Nc1ncc(Cl)cc1Cl (configuration not stated)		4.74
O=S(=O)(NCCCN1CCOCC1)c1ccc(F)c(Cl)c1		0.23
N/C(Cc1ccc([N+](=O)[O-])cc1)=N\OC(=O)C1CCCCC1		-3.28
Cc1ccccc1-n1c(C)cc(/C=C2\NC(=O)NC2=O)c1C	1.9 µM (active)	
Cn1nc(-c2ccccc2)c(-c2nc(-c3ccc(Cl)cc3)no2)c1Cl		-2.68
O=C(/C=C(O)/C=C/c1ccc(O)cc1)/C=C/c1ccc(O)cc1		-22.6
CC(=O)NS(=O)(=O)c1ccc(NC(=O)/C=C/c2ccccc2Cl)cc1	12 µM (active)	
CCN(Cc1ccccc1)C(=O)c1cn(-c2cccc(OC)c2)c(=O)c2ccccc12		-12
COc1ccc(OC)c(CNC(=O)CN2C(=O)CCn3nc(-c4cn(C)c5ccccc45)cc32)c1		0.0113
CCCCn1c(=N)c(S(=O)(=O)c2ccccc2)cc2c(=O)n3cccc(C)c3nc21		2.9
NS(=O)(=O)c1ccc(NS(=O)(=O)/C=C/c2ccccc2)cc1		14.2
Cc1nc(C)c(-c2csc(NCCc3ccccc3)n2)s1	16.9 µM (active)	
Fc1cccc(Cc2noc(CN3CCN(c4cnccn4)CC3)n2)c1		2.61
COC(=O)c1cc(OC)c(OC)cc1NC(=O)CSc1ccc(C)cc1		0.552
Cc1cc(C(=O)Nc2nnc(C3CC3)s2)c(C)s1	13.5 µM (active)	
Cc1cccc(NC(=O)NC(=S)NC(=O)c2ccccc2)c1	19 µM (active)	
COc1ccc(CCNC(=O)C(=O)NCC(c2ccco2)S(=O)(=O)c2cccs2)cc1OC (configuration not stated)		6.4
COC(=O)c1nc(NC(=O)c2ccc(F)cc2)n[nH]1		-14.8
COc1cc(CN2CC(C)CC(C)C2)cc([N+](=O)[O-])c1O (configuration not stated)		-0.254
O=C(Cn1cnc2c(cnn2-c2ccc(F)cc2)c1=O)NCCc1ccccc1		0.0901
Cc1ccc(OC(=O)c2cc3ccccc3o2)cc1	0.757 µM (active)	
